# Counter-ions that a name gives are not always drawn. ± gives the standard deviation of the averaged measurements.
# System: Toxoplasma gondii RH (in HFF)
# Assay: parasite growth relative to the screen mean (all compounds = 100%); higher = less inhibition of parasite growth
# Conditions: 5 µM; 72 h; oxygen 21 %
# Procedure, shortened: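 Each value is parasite growth expressed against the screen mean, averaged over two screens, where the mean of all compounds = 100%. The screen used 5 µM final compound on confluent human foreskin fibroblasts infected with RH β-Gal–GFP Toxoplasma (MOI 1:5) within 2 h and grown 72 h at 21% O2. Parasite number was measured by a CPRG β-Gal assay against in-plate standard curves.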
row,SMILES,parasite growth
1,OCCN(CCO)c1nc(N2CCCCC2)c2nc(N(CCO)CCO)nc(N3CCCCC3)c2n1 [Dipyridamole],142 ± 1.7%
2,CCc1c2c(nc3ccc(OC(=O)N4CCC(N5CCCCC5)CC4)cc13)-c1cc3c(c(=O)n1C2)COC(=O)[C@]3(O)CC,59.8 ± 11%
3,CCOC(=O)[C@H](CCc1ccccc1)N[C@@H](C)C(=O)N1Cc2cc(OC)c(OC)cc2C[C@H]1C(=O)O [Moexipril hydrochloride],63.9 ± 14%
4,COc1cc2c(CCNC(C)=O)c[nH]c2cc1Cl [6-Chloromelatonin],131 ± 24%
5,CC(C1=C(CCN(C)C)Cc2ccccc21)c1ccccn1 (stereo in doubt) [(S)-(+)-Dimethindene maleate],83.1 ± 56%
6,COc1ccc2cccc(N3CCN(CCNC(=O)c4ccc(F)cc4)CC3)c2c1,122 ± 20%
7,COC(=O)C(Cc1ccc(OCCn2c(=O)sc3cc(C(=O)c4ccccc4)ccc32)cc1)C(=O)OC,120 ± 5.3%
8,O=C1C(=O)N(Cc2ccc(Cl)c(Cl)c2)c2ccccc21 [Apoptosis Activator 2],120 ± 3.4%
9,"C1CCC2(CC1)CCNCC2 [4,4-Pentamethylenepiperidine hydrochloride]",107 ± 22%
10,c1ccc(-c2n[nH]c3c2oc2ccccc23)cc1,103 ± 32%
11,NS(=O)(=O)c1nn2cc(-c3ccccc3)nc2s1,108 ± 28%
12,O=C(O)C1(C(=O)O)CCC1.[NH2-].[NH2-].[Pt+2] [Carboplatin],136 ± 19%
13,O=c1cc(N2CCOCC2)oc2c(-c3ccccc3)cccc12,129 ± 26%
14,O=C(NCCCN1CCC2(CC1)OCc1ccccc12)[C@H]1CCCN1Cc1ccccc1,136.9 ± 0.99%
15,CCCCc1nn(-c2ccccc2C(F)(F)F)c(=O)n1Cc1ccc(-c2ccccc2S(=O)(=O)NC(=O)c2sccc2C)cc1,137 ± 20%
16,O=C(Nc1ccncc1)c1cc([N+](=O)[O-])ccc1Cl,< 0%
17,O=c1[nH]nc(Sc2ncc([N+](=O)[O-])s2)n1-c1ccc2c(c1)OCCO2,130 ± 46%
18,CN1CCC(=C2c3ccccc3C=Cc3ccccc32)CC1 [Cyproheptadine hydrochloride],12.1 ± 16%
19,CCCCc1nc2ccn(Cc3cccs3)c(=O)c2n1Cc1ccc(-c2ccccc2-c2nn[nH]n2)cc1,104 ± 12%
20,COc1ccc(OC)c2c(=S)c3ccccc3[nH]c12,171 ± 20%
21,O=C1c2ccccc2CCC1CNCCc1ccc(O)cc1 (centres undefined) [HEAT hydrochloride],68.1 ± 13%
22,N#Cc1c(O)c2c(-c3ccc(-c4ccccc4O)cc3)csc2[nH]c1=O,131 ± 14%
23,NC(C(=O)O)c1ccc(C(=O)O)c(C(=O)O)c1 (centres undefined),141 ± 3%
24,CC(C)C1C2CCC(C2)C1N (centres undefined),118 ± 6.6%
